The values below come from PubChem BioAssay (NCI).

Holding throughout (test): NCI-60 one-dose screen, 48 h (100 = growth as untreated, 0 = no growth, -100 = all killed)
Holding throughout (settings): 10 µM unless noted

Assay [1] relates to HCT-15 colon.
Assay [2] concerns HT29 colon.
Assay [3] deals with SNB-75 CNS.
Assay [4] deals with SNB-19 CNS.
The test system of assay [5] is U251 CNS.
Assay [6] has as its system PC-3 prostate.
In assay [7] the test system is SK-MEL-5 melanoma.
For assay [8], the system named is UACC-62 melanoma.
The subject of assay [9] is LOX IMVI melanoma.
For assay [10], the system named is SK-MEL-28 melanoma.

About 83,000 compounds went through this panel and 20% of them were active in at least one assay; those are over-represented in the sample as a whole.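 The test compound was applied at a single concentration to cells in 96-well plates for 48 hours, and percent growth was recorded.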 A number with no mark means an inactive call. Active and inactive are the calls of the source. Rule for the calls: active = growth percent below 10; inactive = the rest.

`C[C@@H]1C(=O)[C@@H]2C[C@@H](O)[C@@H](O)C[C@]2(C)[C@H]2CC[C@@]3(C)C(=C12)CC[C@@H]3[C@@](C)(O)[C@H](O)CCC(C)(C)O`: the growth is 107% in [1]; 97.6% in assay [2]; 108% in [3]; 104% in assay [4]; 96.6% in assay [5]; 96.4% in [6]. Besides, the growth is 98.1% in assay [7], 97.8% in assay [8], 101% in [9] and 113% in assay [10].

In the case of `C=C(C)[C@@H]1CC[C@]2(C(=O)O)CC[C@]3(C)[C@H](CC[C@@H]4[C@@]5(C)C[C@@H](CC#Cc6ccccc6)C(=O)C(C)(C)[C@@H]5CC[C@]43C)[C@@H]12`, the growth was 18.8% in assay [1]; 23.9% in [2]; 65.1% in assay [3]; 46.3% in assay [4]; 27.8% in assay [5]; 35.3% in assay [6]. Besides, the growth in assay [7] was 32%; in [8] it was 42.4%; in [9], 45.1%; in assay [10], 45.1%.

Consider `COC(=O)/C=C1\SC(=Nc2ccc(C(F)(F)F)cc2)N(CCc2c[nH]c3ccccc23)C1=O`, for which the growth was -71.4% (active) in assay [1]; -34.1% (active) in [2]; 59.2% in [3]; -51.7% (active) in [4]; -87.8% (active) in assay [5]; -61.1% (active) in assay [6]. The growth is -88.8% (active) in [7], -62.5% (active) in [8], -97% (active) in [9] and -58.9% (active) in [10].

Take `COc1ccc(C(=S)c2cc(OC)c(OC)c(OC)c2)cc1OC(=O)CCl`: the growth in assay [1] was 14.3%; in [2], 24%; in assay [3], 53.8%; in assay [4], 31.4%; in assay [5], 4.79% (active); in assay [6], 14.1%. Moreover, the growth in assay [7] was -29.7% (active); in assay [8], 47.9%; in assay [9], 19.6%; in [10], 67.8%.

Regarding `C/C(=C\c1cnc(C)s1)[C@@H]1C[C@@H]2O[C@@H]2CCC[C@H](C)[C@H](O)[C@@H](C)C(=O)C(C)(C)[C@@H](O)CC(=O)O1`, the growth in [1] was 23%; in assay [2], 8.92% (active); in [3] it was -1.96% (active); in [4], 44%; in assay [5], 24.5%; in [6] it was 34.2%. Moreover, the growth in [7] is 34.3%; in [8] it was 51%; in assay [9] it was 46.4%; in [10], 75.1%.

In the case of `FC(F)(F)c1ccc2c(Nc3cccc(C4CC(c5ccccc5)=NN4c4ccc(Cl)cc4)c3)ccnc2c1` (stereo not given), the growth in assay [1] was 5.61% (active); in [2] it was 19%; in assay [3] it was 70%; in [4], 41.4%; in assay [5], 29.3%; in assay [6] it was 34%. Further, the growth in assay [7] was 75.1%; in assay [8], 49.4%; in assay [9], -53.9% (active); in assay [10] it was 48.6%.

`C=C(C)[C@@H]1CC[C@]2(C(N)=O)CC[C@]3(C)[C@H](CC[C@@H]4[C@@]5(C)CCCNC(C)(C)[C@@H]5CC[C@]43C)[C@@H]12`: the growth in [1] is 50.2%; in assay [2] it was 16.4%; in [3], 76%; in assay [4] it was 87.3%; in assay [5], 58.7%; in [6], 50.3%. Further, the growth was 67.2% in assay [7], 87.4% in assay [8], 76.9% in [9] and 85.1% in assay [10].

Take `CC[C@H](Nc1ncnc2nc[nH]c12)c1nc2cccc(CC(=O)c3ccc(C(=O)NO)cc3)c2c(=O)n1-c1ccccc1`: the growth in assay [1] was 102%; in [2], 82%; in assay [3], 56.3%; in assay [4], 93.2%; in assay [5], 89.3%; in assay [6], 73.6%. The growth is 96.6% in assay [7], 79.9% in assay [8], 91.7% in assay [9] and 90.2% in assay [10].

In the case of `COc1cc(NC(=O)c2cc(O)c(C/C=C(\C)CCC=C(C)C)c(O)c2)cc2c1O[C@]1(C)CC[C@@H](O)C(C)(C)[C@H]1C2`, the growth was 10.4% in assay [1]; 2.06% (active) in assay [2]; 0.372% (active) in assay [3]; 8.74% (active) in assay [4]; 0.579% (active) in [5]; 13.1% in assay [6]. Further, the growth in assay [7] was -68.2% (active); in assay [8], -4.89% (active); in assay [9], -65.8% (active); in assay [10], 8.85% (active).

As to `O=c1[nH]c2ccccc2cc1-c1nc2ccc(Cl)cc2[nH]1`, the growth is 23.5% in [1]; 53.1% in assay [2]; 45.1% in assay [3]; 75.5% in assay [4]; 49.5% in assay [5]; 26% in [6]. Moreover, the growth in [7] was 42.5%; in [8], 43%; in [9] it was 42.4%; in [10], 72.4%.

Turning to `CC(C)(C)c1nn(-c2ccccc2)c2c1COCN2Cc1ccc(Cl)cc1`, the growth in [1] is 96%; in assay [2] it was 65.7%; in assay [3] it was 95.1%; in assay [4], 92.4%; in assay [5] it was 90.3%; in assay [6] it was 63.6%. The growth in assay [7] was 82.2%; in assay [8], 72.8%; in [9] it was 85%; in assay [10] it was 100%.

As to `COc1ccc(C(=O)c2cc(OC)c(C)c(OC)c2)cc1OC(=O)CCl`, the growth in assay [1] was 12.4%; in assay [2], 55.6%; in [3] it was 38.1%; in [4] it was 28.4%; in assay [5], 17.1%; in [6], 13.4%. Moreover, the growth in [7] is 9.8% (active); in assay [8], 38%; in assay [9], 21.8%; in assay [10] it was 49.5%.
